IL-1B inflam inh = qHTS for Inhibitors of Inflammasome Signaling: IL-1-beta AlphaLISA Primary Screen; THP-1 LPS/ATP IL-1B secretion, AlphaLISA, 16 h; active compounds read low; 360,000 compounds, 4.7% hits; activity change, % at 57.5 µM; in the data active = activity change below about -50%; inconclusive = mostly about -30% to -49%; also: % is scaled to controls: 0 for no effect and ±100 for the full control effect
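Secreted IL-1B measured by AlphaLISA bead assay after 16 h compound exposure of THP-1 cells; compounds (final up to 57.5 uM) added 1 h before LPS (250 ng/mL) and ATP (1.25 mM) stimulation; lower signal means less secretion.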
TGFb inhibitor = qHTS for Inhibitors of TGF-b; Potency, µM (top dose mostly 46.1 µM), inactives show at the highest dose activity, negative = inhibition, actives largely listed as inhibitors; AID 588855, 2011; HepG2 CAGA-GFP TGF-b/SMAD3 reporter, GFP fluorescence, 18 h; TGF-beta stimulated, 500 pg/mL final; 410,000 compounds, 1.2% hits; also: potency is read from the fitted curve at half-maximal effect; % is scaled to controls: 0 for no effect and ±100 for the full control effect; nearly all actives have a fitted effect of over 65% in size
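Using HEPG2 CAGA-GFP reporter cells at 1000 cells/well, we pinned test compounds, stimulated with recombinant TGF-beta (500 pg/mL final) and measured total well GFP after 18 h.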
S-ASM inh = Inhibitors of Secretory Acid Sphingomyelinase (S-ASM): qHTS; placental ASM, HMU-PC fluorogenic substrate, 60 min; 340,000 compounds, 0.006% hits; Sphingomyelin phosphodiesterase (Homo sapiens), P17405; AID 504937, 2011; Potency, µM (series often up to 57.5 µM), inactives show at the top dose activity change, negative = inhibition, actives largely listed as inhibitors; also: potency is read from the fitted curve at half-maximal effect
Target sequence (P17405 47-631 limits assumed): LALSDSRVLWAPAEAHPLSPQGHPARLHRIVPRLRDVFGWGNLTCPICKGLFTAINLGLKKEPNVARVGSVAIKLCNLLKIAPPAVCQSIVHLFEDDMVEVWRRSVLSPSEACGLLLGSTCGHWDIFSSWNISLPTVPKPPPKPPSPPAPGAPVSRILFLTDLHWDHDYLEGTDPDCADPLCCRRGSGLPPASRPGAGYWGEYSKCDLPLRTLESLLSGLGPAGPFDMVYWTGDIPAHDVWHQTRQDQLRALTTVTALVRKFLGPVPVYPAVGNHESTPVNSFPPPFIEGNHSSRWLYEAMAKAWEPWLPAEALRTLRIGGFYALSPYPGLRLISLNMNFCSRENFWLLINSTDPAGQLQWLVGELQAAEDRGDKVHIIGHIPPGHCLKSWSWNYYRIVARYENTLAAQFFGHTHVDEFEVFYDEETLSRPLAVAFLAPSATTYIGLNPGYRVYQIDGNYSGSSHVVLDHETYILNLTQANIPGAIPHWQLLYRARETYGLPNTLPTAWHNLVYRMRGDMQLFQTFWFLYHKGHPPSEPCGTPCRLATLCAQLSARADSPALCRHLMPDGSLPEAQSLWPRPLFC
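Fluorogenic HMU-PC substrate (9 uM final) is turned over by placental ASM in 60 min at 37 C after a 10 min compound preincubation. Reaction ended by alkaline stop (pH 10), with fluorescence read at 386/447 nm.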
DT40 TDP1 CPT = qHTS for Inhibitors of human tyrosyl-DNA phosphodiesterase 1 (TDP1): qHTS in cells in presence of CPT | chicken DT40 Tdp1-/-;hTDP1 cells + 20 nM CPT, ATP luminescence, 48 h | Potency, µM (titrated, usually from 46.2 µM), inactives show top-dose activity change, negative = growth inhibition, usual class: inhibitors | 420,000 compounds, 12% hits | AID 686979, 2013; also: potency is read from the fitted curve at half-maximal effect; % is scaled to controls: 0 for no effect and ±100 for the full control effect; nearly all actives have a fitted effect of over 55% in size
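Chicken DT40 Tdp1-/- cells complemented with human TDP1, 400 cells/well, exposed to compounds plus 20 nM camptothecin for at least 48 h at 37 C; viability read as ATP content by CellTiter-Glo luminescence.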
DT40 TDP1 no CPT = qHTS for Inhibitors of human tyrosyl-DNA phosphodiesterase 1 (TDP1): qHTS in cells in absence of CPT. DT40 Tdp1-/- hTDP1 cells, no CPT, ATP luminescence, 48 h. Potency, µM (titrated, usually from 46.2 µM), without a hit: at the top dose activity change, negative = growth inhibition, hits mostly inhibitors. 420,000 compounds, 15% hits; also: potency is read from the fitted curve at half-maximal effect; % is scaled to controls: 0 for no effect and ±100 for the full control effect; nearly all actives have a fitted effect of over 55% in size
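Seeded 400 DT40-hTDP1 cells/well (vehicle DMSO, no 20 nM CPT); pinned compounds; ≥48 hr at 37 °C; CellTiter-Glo luminescence as viability measure.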
HepG2 viability = qHTS for Inhibitors of TGF-b: Cytotox Counterscreen; HepG2 CAGA-GFP viability, ATP luminescence, 18 h; Potency, µM (doses to about 46.1 µM), for inactives: at the highest dose activity change, negative = cytotoxicity, most hits filed as cytotoxic; 410,000 compounds, 0.76% hits; also: potency is read from the fitted curve at half-maximal effect
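CellTiter-Glo luminescence gave cytotoxicity after 18 hours at 37 degrees C. The cells were HepG2 CAGA-GFP in 1% FBS DMEM, stimulated with 500 pg/mL TGF-beta after compound addition. %Activity was normalised to no-cell wells (complete cell-killing) and DMSO (no toxicity), and curves were fitted and classified.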
Starred values were filed as active, the others as inactive; ? = inconclusive; . = not tested or not shown. Compounds with a hit are over-represented: about 19% of the library has one in this group of screens. Unless noted, calls follow the shape of the dose curve; as a rule, active = well fitted curve in the direction sought with a large enough effect; inconclusive = small, poorly fitted or top-dose-only effect, or another doubt; inactive = no such curve, though single readings can be large; an effect the other way counts as inactive or inconclusive.

SMILES | IL-1B inflam inh | TGFb inhibitor | S-ASM inh | DT40 TDP1 CPT | DT40 TDP1 no CPT | HepG2 viability
Cc1ccc(C(C)C)c(OCCSc2nc(-c3ccccc3F)nc3cc(=O)[nH]n23)c1 | . | -8.4% | . | ? | ? | -33.8%
CCc1nc2ccc(C(=O)Nc3ccc(NC(C)=O)cc3)cn2c1N(C)CCCc1ccccc1 | -0.6 | ? | . | ? | ? | -103.6%
O=C(CNC(=O)C(c1ccccc1)c1ccccc1)OCC(=O)c1cccs1 | 2.1 | 3.4% | 29.0% | 1.64µM* | 1.46µM* | 11.5%
O=C(NCc1ccc2c(c1)CCN2C(=O)c1ccncc1)c1ccc(Cl)cc1 | . | 15.6% | . | ? | ? | -22.1%
CN1CCCC1CCNc1ccc2sc3ccccc3c(=O)c2c1 (stereo not given) | -65.8* | -29.8% | -17.5% | ? | ? | -74.2%
CS(=O)(=O)N1CCc2cc(-c3csc(NC(=O)Cc4cccs4)n3)ccc21 | -65.4* | ? | -26.0% | 13µM* | 8.2µM* | -35.3%
COc1ccc(NC(=O)c2ccc([N+](=O)[O-])o2)cc1 | -96.4* | 11.2µM* | -4.7% | 16.4µM* | 23.1µM* | -68.4%
Cc1ccccc1-c1cc2c(nn1)-c1ccccc1C2=O | 32.3 | ? | -1.6% | ? | ? | -24.1%
COc1cccc2c(C)nc(Nc3nc(CSc4nnc(C)s4)cc(=O)[nH]3)nc12 | -6.5 | -3.1% | -1.4% | 23.1µM* | 18.4µM* | -24.2%
O=[N+]([O-])c1ccc(S(=O)(=O)Nc2ccncc2)cc1 | -7.4 | 0.5% | -4.3% | 8.8% | 7.3% | -1.0%
COc1ccc(CCNC(=O)CN2CCN(Cc3ccc(F)cc3)C2=O)cc1OC | -3.7 | 9.1% | 3.2% | ? | ? | 48.3%
CCN(CC)c1ccc(/C=N/N2CCN(c3ccccn3)CC2)cc1 | -0.4 | 9.2% | 4.3% | 6.6% | 7.9% | 5.6%
Cc1c(C(=O)N2CCCCC2)oc2ccc(S(=O)(=O)N3CC(C)CC(C)C3)cc12 (stereo not given) | ? | 11.2µM* | -9.6% | 18.4µM* | 13µM* | -30.6%
CC1CCN(S(=O)(=O)c2ccc(NC(=O)Cn3nnc(-c4ccccc4)n3)cc2)CC1 | -3.2 | ? | -3.7% | ? | ? | -70.7%
CN(C)CCN(C(=O)c1ccc2ccccc2c1)c1nc2cc3c(cc2s1)OCCO3 | 0.0 | -22.1% | -2.3% | ? | ? | -25.4%
COc1ccc(C(CC(=O)N2CCCC2)c2c(OC)cc(OC)c3ccc(=O)oc23)cc1 (stereo not given) | 6.7 | -4.7% | 59.1% | ? | ? | 1.5%
c1ccc2c(c1)CCN(C1=Nc3cccc4cccc1c34)C2 | -91.0* | -30.0% | -4.0% | ? | ? | -23.5%
CCOc1ccc(NC(=O)C2=C(C)C(=O)OC23CCC(C)CC3)cc1 (stereo not given) | -17.6 | 7.0% | -1.1% | ? | 16.4µM* | -34.5%
O=C(COC(=O)c1cccc(-n2cnnn2)c1)c1ccc(F)c(F)c1 | 24.8 | -2.6% | . | -2.0% | -0.9% | -14.2%
COc1ccc(N2CCN(Cc3nnnn3C3CCCCC3)CC2)cc1 | -10.3 | 0.3% | 1.3% | -17.1% | -19.8% | -7.4%
Cc1cccc(C)c1-n1nnnc1C(c1ccnc2ccccc12)N1CCN(C(=O)OCc2ccccc2)CC1 (stereo not given) | 12.3 | . | . | ? | 16.4µM* | .
Cc1cccc(C)c1NC(=O)Cn1nnc(S(=O)(=O)c2ccccc2)c1N | . | . | . | -14.1% | -4.2% | -1.8%
CCOC(=O)c1c(C)cc(=O)oc1C | 4.4 | -2.2% | 0.7% | 0.7% | -6.7% | -3.2%
C=CC[C@@H](CC(=O)NCCO)C(=O)N[C@@H](COC(=O)[C@@H](CC=C)CC(=O)OC(C)(C)C)Cc1ccccc1 | -6.4 | -10.9% | 0.3% | ? | -27.1% | -25.6%
COc1ccc(-c2nc(SCCOc3cc(C)ccc3C(C)C)n3[nH]c(=O)cc3n2)cc1 | . | ? | . | ? | 18.4µM* | -20.7%
SMILES | IL-1B inflam inh | TGFb inhibitor | S-ASM inh | DT40 TDP1 CPT | DT40 TDP1 no CPT | HepG2 viability
O=C(Nc1ccccc1N1CCOCC1)c1cc(=O)[nH]c2ccccc12 | 5.7 | -1.7% | 2.1% | ? | 16.4µM* | -8.6%
O=C(/C=C/c1ccc(Cl)cc1)N1CCC(c2nc3ccccc3o2)CC1 | . | ? | . | ? | ? | 6.4%
OCC1CCCN(Cc2cn(Cc3ccccc3)nc2-c2cc3ccccc3o2)C1 (stereo not given) | -61.9* | 0.0% | 1.6% | -27.3% | ? | -24.6%
Cc1sc2nc(CN3CCCCC3)nc(Cl)c2c1C | -102.6* | ? | 0.3% | ? | 16.4µM* | -14.9%
Cc1ccc(S(=O)(=O)Nc2c(C)n(C)n(-c3ccccc3)c2=O)cc1C(=O)OCC(=O)N1CCCC(C)C1 (stereo not given) | 18.6 | 1.2% | -0.8% | 7.6% | 3.5% | -3.9%
Cc1cc(C)cc(-n2ccn3cnnc3c2=O)c1 | . | -3.5% | . | -1.9% | 6.0% | 7.9%
Cc1cc2c(cc1S(=O)(=O)N1CCN(c3ccccc3)CC1)OCCN2C | 6.8 | 0.6% | 0.1% | 7.31µM* | -25.7% | -25.5%
CCC(C)N(CC(=O)Nc1cccc(C)c1C)C(=O)CCl (stereo not given) | -110.5* | 22.4µM* | -1.3% | ? | 2.31µM* | -49.1%
COc1ccc(NC(C)=O)cc1S(=O)(=O)Nc1cccc(S(=O)(=O)NC2=NCCC2)c1 | 12.8 | -0.5% | 0.1% | 0.0% | 21.3% | 11.6%
CCOC(=O)c1cccc(Nc2nc(C(=O)OCC)nc3ccccc23)c1 | . | -32.6% | . | 4.11µM* | 3.26µM* | -34.8%
COc1ccc(/C=C2\SC(=S)N(CCCC(=O)N3CCN(C)CC3)C2=O)cc1 | -90.6* | ? | ? | ? | ? | -51.4%
